D2 ag-1: agonists of human D2 dopamine receptor (beta-arrestin); P14416; DiscoveRx PathHunter D2 beta-arrestin, luminescence, 90 min; 100% = 57 uM dopamine signal; activation, % (test concentration not listed); 360,000 tested, 0.084% active; AID 624465; in the data active means activation above about 40%
Target sequence (P14416 whole entry, looked up): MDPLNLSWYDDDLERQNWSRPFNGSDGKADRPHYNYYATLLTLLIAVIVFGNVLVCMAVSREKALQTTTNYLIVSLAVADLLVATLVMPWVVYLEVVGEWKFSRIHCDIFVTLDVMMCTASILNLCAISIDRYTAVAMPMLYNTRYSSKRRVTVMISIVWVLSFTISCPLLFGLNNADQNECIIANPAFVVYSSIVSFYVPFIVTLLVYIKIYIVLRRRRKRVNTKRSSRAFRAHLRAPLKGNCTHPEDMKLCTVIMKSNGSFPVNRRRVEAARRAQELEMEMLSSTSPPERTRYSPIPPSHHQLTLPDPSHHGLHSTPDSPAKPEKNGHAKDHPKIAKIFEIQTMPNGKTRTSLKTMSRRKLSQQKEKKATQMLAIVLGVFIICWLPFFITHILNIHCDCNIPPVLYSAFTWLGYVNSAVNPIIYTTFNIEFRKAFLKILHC
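Agonist mode: compounds alone added to overnight-plated D2 PathHunter cells for 90 min at 37 C, with 57 uM final dopamine (EC100) defining full response. Beta-arrestin recruitment detected by chemiluminescent reagent, read after 1 h at ambient temperature.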
D2 antag: antagonists of human D2 dopamine receptor; P14416; 340,000 tested, 2% active; inhibition, % at 10 µM; HEK293 TREx D2 cells, calcium flux, dopamine EC80; AID 485344; in the data active means inhibition above about 30%; inactive means below that, where a call was filed; further: 0% is about no effect
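Dopamine at EC80 is the agonist stimulus; test compounds precede it by 180 s. Calcium flux read kinetically in a force-coupled, inducible HEK293 T-REx D2 cell line.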
D2 PAM-1: positive allosteric modulators of human D2 dopamine receptor | P14416 | DiscoveRx D2 beta-arrestin cells, luminescence, 90 min; 100% = 57 uM dopamine signal | potentiation, % (concentration not given with the values) | 360,000 tested, 0.23% active; in the data active means potentiation above about 50%
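PathHunter beta-arrestin assay in DiscoveRx D2 cells. Compounds were added with an EC20 of dopamine (50 nM final) for 90 min at 37 deg C. Luminescence was read 1 h after detection reagent, with 57 uM dopamine as the EC100 control.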
D2 PAM-2: D2 dopamine receptor (human) potentiation; P14416; HEK293 T-REx D2, calcium flux, EC20 dopamine potentiation; potentiation, % at 10 µM; 340,000 tested, 0.34% active; AID 485347;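 active means potentiation over 3 SD above the plate norm, cut at about 30% in these data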; further: 0% is about no effect
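Potentiation of an EC20 dopamine calcium response is measured in a force-coupled, tetracycline-inducible Hek293 Trex D2 line. Compound-only kinetic reads over 180 s flag agonists before dopamine addition.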
D2 ag-2: agonists of human D2 dopamine receptor; HEK293 T-REx D2 cells, calcium flux agonist mode; activation, % at 2 µM; 340,000 tested, 0.53% active; AID 485358;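 active means activation over 3 SD above normal in the single-dose calcium agonist read, cut at about 30% in these data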; further: 0% is about no effect
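Agonism scored from kinetic calcium signal (1 read/sec, 180 s) following compound pin transfer, after a 10 s baseline. Cells: HEK293 Trex line expressing inducible D2 receptor coupled to calcium, dye-loaded after overnight culture at 30 C.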
Numbers without * were called inactive; nt = not tested or not shown. Compounds with a hit are over-represented: about 2.4% of the library has one in this group of screens.

SMILES	D2 ag-1	D2 antag	D2 PAM-1	D2 PAM-2	D2 ag-2
C/C(=N\NC(=O)CC#N)c1ccc(Oc2ccccc2)cc1	-3	5	-3	39*	1
COc1ccc(CCNC(=O)CSc2nc3[nH]c(=O)cc(O)c3s2)cc1	-1	44*	-7	-10	0
CC(=O)Nc1cccc(NC(=O)c2c(-c3ccccc3)c(-c3ccccc3)nn(C)c2=O)c1	nt	nt	nt	-10	0
Cc1c(C(=O)NC2CCN(Cc3ccccc3)C2)oc2ccc(Br)cc12 (stereo unspecified)	2	38*	-20	-25	-1
CCN1CCN(CC(=O)Nc2ccc(Cl)c(S(=O)(=O)N(C)C)c2)CC1	-4	5	-18	1	-1
O=C(c1ccco1)N1CCN(CCOc2ccc(F)cc2)CC1	10	-13	3	4	-2
COc1ccc(Cl)cc1NC(=O)CN(C)C(=O)c1ccc(OCc2ccccc2)c(OC)c1	-5	37*	-44	-11	0
CCOc1ccc(CNc2ccc(N3CCN(Cc4ccccc4)CC3)cc2)cc1	3	59*	-23	-8	0
O=C(COc1ccc(Cl)cc1)Nc1ccc2[nH]ncc2c1	-1	34*	-9	2	0
Cc1cccc(NC(=S)NC2CC3CCC(C2)N3Cc2ccco2)c1C (stereo unspecified)	-1	36*	-22	-19	1
Cc1ccc(CSCC(=O)N2CCCC2)cc1	-5	33*	-2	5	1
CCN1CCc2nc(NC(=O)c3ccccc3)sc2C1	-4	-25	7	15	1
COc1ccc(C(=O)N2CCN(S(=O)(=O)c3ccc(Cl)cc3)CC2)cc1OC	3	0	-3	6	1
CCC1ON(c2ccccc2)C2c3nc4ccccc4n3CC12 (stereo unspecified)	0	36*	-8	15	0
Cc1ccc2oc(=O)c3cc(C(=O)NCCCN4CCCC(C)C4)sc3c2c1 (stereo unspecified)	-2	43*	-32	-18	0
COc1cc(CN(C(=O)COc2ccc(Cl)c(C)c2)c2ccccn2)cc(OC)c1OC	nt	nt	nt	0	-1
CCc1ccccc1S(=O)(=O)Cc1ccc(C(=O)NCCc2ccc(C)cc2)o1	nt	nt	nt	5	nt
CCc1ccc(NC(=O)CC(c2ccc(C)cc2)N2Cc3ccccc3C2=O)cc1 (stereo unspecified)	nt	nt	nt	5	-1
COC(=O)CN(c1ccc(F)cc1)S(=O)(=O)c1ccccc1	-1	47*	-4	nt	4
CN(C)S(=O)(=O)c1ccc(N2CCCC2)c(C(=O)NNC(=O)COc2ccccc2Cl)c1	-2	20	-16	3	-1
CC(C)c1ccc(NC2CCCN(C(=O)c3cccnc3)C2)cc1 (stereo unspecified)	-1	16	-1	-7	1
COc1ccc(CCNC(=O)CCCn2c(=O)c3cccn3c3ccc(F)cc32)cc1OC	nt	nt	nt	2	2
Clc1ccc(SCCCN2CCCCC2)cc1	-3	38*	-21	-26	-1
CN1/C(=C/C=N/n2cnnc2)C(C)(C)c2ccccc21	0	56*	2	nt	-1
CC(C)Oc1ccc(S(=O)(=O)N2CCOCC2)cc1NC(=O)Cc1c(F)cccc1Cl	-2	31*	16	11	0
SMILES	D2 ag-1	D2 antag	D2 PAM-1	D2 PAM-2	D2 ag-2
Cc1ccccc1OCC(=O)Nc1ccc(OCc2cc(=O)n3ccccc3n2)cc1	nt	nt	nt	-8	-3
CCCCOc1ccc(C(=O)NCC2(N3CCN(C)CC3)CCCCC2)cc1	nt	nt	nt	0	nt
O=C(CCNS(=O)(=O)c1ccccc1C(F)(F)F)N1CCN(C(c2ccccc2)c2ccccc2)CC1	0	-15	-12	0	0
CCOC(=O)CSc1nc2sc3c(c2c(=O)n1Cc1ccccc1)CCC(C(C)(C)C)C3 (stereo unspecified)	nt	nt	nt	-10	0
CCOC(=O)C1(CC2CC2)CCN(Cc2cn[nH]c2-c2cccc(F)c2)CC1	-2	0	-18	-6	-1
CCC(=O)NNc1nc2c(F)cc(F)cc2s1	1	40*	1	5	1

Assay outcomes from PubChem.
